The values below come from PubChem BioAssay (EPA / NIEHS).

“And” between values parts separate entries of the source, which are not always exact repeats. Equal values may be shown once. Inconclusive results are not listed. More than one record can exist for a structure, and the calls need not agree. The source made the active and inactive calls. The calls were made as follows, unless noted: active = hit-call score of the fitted dose curve at least 0.9, where 1 is the maximum; inconclusive = response in the unintended direction; inactive = score below 0.9.

Assay [1] concerns the target Nuclear receptor subfamily 1 group I member 2 (Homo sapiens) (UniProt O75469). The assay is described as follows: NVS_NR_hPXR: NovaScreen (NVS) Nuclear Receptor Binding Assay for human Pregnane X Receptor (PXR) (AID 2283365).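 Also: a drop in FRET signal versus DMSO baseline means the compound binds.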 A digest of the protocol: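 Read-out: TR-FRET, human PXR, 2 h post-dosing, cell-free. Loss of signal vs DMSO taken as binding activity; 25 uM primary, concentration series secondary.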

Assay [2] deals with rat Androgen Receptor (AR), Ar (gene 24208) (UniProt P15207). Kind of assay: NVS_NR_rAR: NovaScreen (NVS) Nuclear Receptor Binding Assay for rat Androgen Receptor (AR) (AID 2283366). In short, it runs like this: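 Actives from a duplicate single-concentration (25 uM) primary run went on to concentration series. Displacement of radioligand was counted by filtration and scintillation, 18 h post-dose, using prostate extracts from testosterone-pretreated rats, with DMSO as baseline.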

The test system of assay [3] is guinea pig Dopamine Transporter (DAT), gene 100714898. Kind of assay: NVS_TR_gDAT: NovaScreen (NVS) Transporter Assay for guinea pig Dopamine Transporter (DAT) (AID 2283369).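 Also: active compounds lower bound radioligand signal relative to DMSO.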 In short, it runs like this:
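Primary pass: duplicate wells at 25 uM, threshold e.g. 30% inhibition. Follow-up: singleton concentration-response, highest 50 uM. Radioligand binding on guinea pig striatal membranes, 2 h, filtration scintillation detection.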

The target of assay [4] is mouse Estrogen Receptor alpha (Era), Esr1 (gene 13982) (UniProt P19785). The assay is described as follows: NVS_NR_mERa: NovaScreen (NVS) Nuclear Receptor Binding Assay for mouse Estrogen Receptor alpha (Era) (AID 2283378).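 Also: hit means loss of bound radioligand signal relative to DMSO.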 In short, it runs like this:
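Measurements come from scintillation counting after filtration, taken 18 hours after chemicals were added to a cell-free mouse Era preparation with radioligand. Screening was duplicate at 25 uM, with concurrent positive and negative controls and confirmatory concentration series for actives.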

Assay [5] addresses Agonist Androgen Response Element (ARE), AR (gene 367) (UniProt P10275). Kind of assay: OT_AR_ARELUC_AG_1440: Odyssey Thera (OT) 24-hour CHO-K1 Luciferase Assay for Agonist Androgen Response Element (ARE) (AID 2283379). A digest of the protocol:
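Readout: luciferase bioluminescence from CHO-K1 ARE-luc cells, measured 24 h post-dosing; agonism = increased mean luminescence vs DMSO controls, fitted in positive direction.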

Assay [6] deals with Estrogen receptor (Homo sapiens) (UniProt P03372). The assay is described as follows: OT_ERa_GFPERaERE_0480: Odyssey Thera (OT) 8-hour HeLa Transcription Induction Assay for Estrogen Receptor (AID 2283381; active = hit-call score of the fitted dose curve at least 0.9, where 1 is the maximum; inactive = score below 0.9). A digest of the protocol:
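Human cervical HeLa cells were treated for 8 hours, after which ERE-driven GFP induction was measured by fluorescence microscopy; increases over DMSO baseline defined activity.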

For assay [7] the target is unchanged. The assay is described as follows: OT_ERa_GFPERaERE_0120: Odyssey Thera (OT) 2-hour HeLa Transcription Induction Assay for Estrogen Receptor (AID 2283382). A digest of the protocol:
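Cells (human cervical HeLa) receive compound, incubate 2 hours, then are imaged for fluorescent reporter induction. Images are quantified by high content analysis, and activity is fitted as gain of signal against DMSO.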

Assay [8] concerns the target Bile acid receptor (Homo sapiens) (UniProt Q96RI1). The assay is described as follows: OT_FXR_FXRSRC1_0480: Odyssey Thera (OT) 8-hour HEK293T Protein-Complementation Assay for Farnesoid X receptor/SRC-1 Co-activator (AID 2283383). A digest of the protocol:
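PCA, HEK293T, 8 h compound exposure; FXR–SRC-1 binding reconstitutes split reporter; fluorescence intensity; positive-direction fit vs DMSO.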

For assay [9] the target is unchanged. The assay is described as follows: OT_FXR_FXRSRC1_1440: Odyssey Thera (OT) 24-hour HEK293T Protein-Complementation Assay for Farnesoid X receptor/SRC-1 Co-activator (AID 2283384). A digest of the protocol:
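Measures ligand-driven FXR–SRC-1 co-activator recruitment in HEK293T via fragment complementation, fluorescence intensity at 24 h. DMSO served as negative control and baseline for gain-of-signal fitting.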

Assay [10] addresses PGR (gene 5241) (UniProt P06401). The assay is described as follows: NVS_NR_hPR: NovaScreen (NVS) Nuclear Receptor Binding Assay for human Progestron Receptor (PR) (AID 2283360).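 Also: active means loss of bound radioligand signal versus DMSO baseline.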 A digest of the protocol: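 Cell-free radioligand binding using receptor protein extracted from T47D cells, read by scintillation counting 18 hours after dosing. Loss of signal relative to DMSO baseline indicates displacement; primary screen single concentration 25 uM in duplicate, actives followed in concentration series.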

Assay [11] deals with guinea pig Sigma Receptor, Non-selective Binding, SIGMAR1 (gene 100135589) (UniProt Q60492). Kind of assay: NVS_OR_gSIGMA_NonSelective: NovaScreen (NVS) Nuclear Receptor Binding Assay for guinea pig Sigma Receptor, Non-selective Binding (AID 2283367). A digest of the protocol:
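Guinea pig brain membrane sigma sites were labelled with a radioligand, and bound radioactivity was counted after filtration 1 h post-dose. Compounds were screened at 25 uM in duplicate, then retested as concentration series when active.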

Assay [12] has as its system rat Norepinephrine Transporter (NET), gene 83511. Kind of assay: NVS_TR_rNET: NovaScreen (NVS) Transporter Assay for rat Norepinephrine Transporter (NET) (AID 2283373). A digest of the protocol:
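Competitive radioligand displacement at the rat NET using forebrain membrane preparations, 1 h incubation, filter-based scintillation readout. Primary testing in duplicate at a single 25 uM concentration; confirmed actives retested across concentrations.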

In assay [13] the target is human Norepinephrine Transporter (NET), SLC6A2 (gene 6530) (UniProt P23975). The assay is described as follows: NVS_TR_hNET: NovaScreen (NVS) Transporter Assay for human Norepinephrine Transporter (NET) (AID 2283377).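 Also: cell-free membrane protein extracted from CHO cells expressing human NET; displacement of radioligand from human NET seen as loss of scintillation signal.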 A digest of the protocol: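 Single-concentration duplicate screen at 25 uM, then concentration-response for actives; displacement of specific radioligand from human NET in CHO membrane extracts, filter-based scintillation detection at 1 h relative to DMSO.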

Assay [14] addresses Glucocorticoid receptor (Homo sapiens) (UniProt P04150). The assay is described as follows: NVS_NR_hGR: NovaScreen (NVS) Nuclear Receptor Binding Assay for human Glucocorticoid Receptor (GR) (AID 2283363).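 As to AC50: activity is loss of specific radioligand binding signal relative to DMSO.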 A digest of the protocol: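 Compounds first tested in duplicate at 25 uM, actives followed up in concentration series. Binding to extracted GR protein measured as competitive radioligand displacement, filter scintillation read 16 h post-dosing, normalised to DMSO.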

In assay [15] the target is human Thyroid Receptor Alpha (TRa), THRA (gene 7067) (UniProt P10827). The assay is described as follows: NVS_NR_hTRa_Antagonist: NovaScreen (NVS) Nuclear Receptor Binding Assay for human Thyroid Receptor Alpha Antagonism (TRa) (AID 2283362). A digest of the protocol: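 In this biochemical format, receptor protein is dosed with chemical and read after 1 hour via AlphaLISA. Decreases from the DMSO baseline indicate antagonist activity; screening used 25 uM in duplicate before concentration-response confirmation.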

Assay [16] concerns the target Estrogen receptor beta (Homo sapiens) (UniProt Q92731). The assay is described as follows: OT_ER_ERbERb_1440: Odyssey Thera (OT) 24-hour HEK293T Protein-Complementation Assay for Estrogen Receptor-beta/-beta Homodimer (AID 2283380).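 Also: fluorescence gain from ER beta LBD homodimer complementation read by laser scanning cytometry; scored as signal increase over DMSO baseline for both agonists and antagonists.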 A digest of the protocol: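 Fluorescence increase, nuclear for agonists or whole-cell for antagonists, relative to DMSO vehicle, quantified by laser scanning cytometer after fixation and Draq5 staining. Readout from 24 h treatment of HEK293T cells carrying complementation-paired ER beta LBD (aa 310-547).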

The target of assay [17] is human Adenosine Transporter (Adot), SLC29A1 (gene 2030) (UniProt Q99808). The assay is described as follows: NVS_TR_hAdoT: NovaScreen (NVS) Transporter Assay for human Adenosine Transporter (Adot) (AID 2283368). In short, it runs like this:
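Binding displacement on U937 extracted protein, read 1 h post-dose by filtration and scintillation counting. Primary duplicate test at 25 uM, then singleton concentration series with 50 uM top; DMSO baseline.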

Sequence of Agonist Androgen Response Element (ARE), AR (gene 367) (P10275 whole entry, looked up): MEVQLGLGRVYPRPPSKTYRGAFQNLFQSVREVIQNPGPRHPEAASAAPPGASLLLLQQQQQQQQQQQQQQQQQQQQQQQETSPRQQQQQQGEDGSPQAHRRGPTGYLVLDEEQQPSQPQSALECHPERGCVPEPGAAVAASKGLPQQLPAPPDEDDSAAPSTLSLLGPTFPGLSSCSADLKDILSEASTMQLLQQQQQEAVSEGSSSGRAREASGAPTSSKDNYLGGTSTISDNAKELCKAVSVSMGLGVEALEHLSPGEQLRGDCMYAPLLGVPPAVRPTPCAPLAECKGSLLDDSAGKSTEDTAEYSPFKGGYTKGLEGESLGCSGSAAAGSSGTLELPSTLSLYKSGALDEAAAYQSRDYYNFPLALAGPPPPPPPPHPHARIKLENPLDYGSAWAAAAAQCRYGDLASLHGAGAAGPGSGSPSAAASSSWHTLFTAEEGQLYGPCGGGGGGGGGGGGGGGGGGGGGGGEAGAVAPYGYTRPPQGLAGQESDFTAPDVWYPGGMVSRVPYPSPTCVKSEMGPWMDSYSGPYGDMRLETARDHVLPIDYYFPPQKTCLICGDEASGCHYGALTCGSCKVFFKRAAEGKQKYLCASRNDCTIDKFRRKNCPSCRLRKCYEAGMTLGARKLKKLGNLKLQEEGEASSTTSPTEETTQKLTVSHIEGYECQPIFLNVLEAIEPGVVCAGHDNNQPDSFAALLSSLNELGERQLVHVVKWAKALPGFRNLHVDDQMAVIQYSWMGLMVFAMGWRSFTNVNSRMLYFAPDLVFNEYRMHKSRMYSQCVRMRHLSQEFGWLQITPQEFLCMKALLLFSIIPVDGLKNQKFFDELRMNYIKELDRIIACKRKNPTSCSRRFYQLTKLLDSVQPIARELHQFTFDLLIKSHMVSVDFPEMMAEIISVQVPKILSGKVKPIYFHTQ
Sequence of Bile acid receptor (Homo sapiens) (Q96RI1 whole entry, looked up): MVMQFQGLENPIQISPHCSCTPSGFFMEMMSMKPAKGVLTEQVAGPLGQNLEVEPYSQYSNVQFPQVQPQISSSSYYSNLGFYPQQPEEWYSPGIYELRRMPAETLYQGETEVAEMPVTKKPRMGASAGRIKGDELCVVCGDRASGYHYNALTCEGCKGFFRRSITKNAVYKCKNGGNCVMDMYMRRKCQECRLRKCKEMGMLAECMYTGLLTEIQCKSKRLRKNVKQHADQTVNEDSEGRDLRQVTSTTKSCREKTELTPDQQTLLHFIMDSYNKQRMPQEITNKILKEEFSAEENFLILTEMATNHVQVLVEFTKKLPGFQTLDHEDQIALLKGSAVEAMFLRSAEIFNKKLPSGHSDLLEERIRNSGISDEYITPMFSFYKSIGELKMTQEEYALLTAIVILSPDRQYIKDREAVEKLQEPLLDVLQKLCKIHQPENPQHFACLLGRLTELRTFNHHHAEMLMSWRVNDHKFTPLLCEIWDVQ
Sequence of mouse Estrogen Receptor alpha (Era), Esr1 (gene 13982) (P19785 whole entry, looked up): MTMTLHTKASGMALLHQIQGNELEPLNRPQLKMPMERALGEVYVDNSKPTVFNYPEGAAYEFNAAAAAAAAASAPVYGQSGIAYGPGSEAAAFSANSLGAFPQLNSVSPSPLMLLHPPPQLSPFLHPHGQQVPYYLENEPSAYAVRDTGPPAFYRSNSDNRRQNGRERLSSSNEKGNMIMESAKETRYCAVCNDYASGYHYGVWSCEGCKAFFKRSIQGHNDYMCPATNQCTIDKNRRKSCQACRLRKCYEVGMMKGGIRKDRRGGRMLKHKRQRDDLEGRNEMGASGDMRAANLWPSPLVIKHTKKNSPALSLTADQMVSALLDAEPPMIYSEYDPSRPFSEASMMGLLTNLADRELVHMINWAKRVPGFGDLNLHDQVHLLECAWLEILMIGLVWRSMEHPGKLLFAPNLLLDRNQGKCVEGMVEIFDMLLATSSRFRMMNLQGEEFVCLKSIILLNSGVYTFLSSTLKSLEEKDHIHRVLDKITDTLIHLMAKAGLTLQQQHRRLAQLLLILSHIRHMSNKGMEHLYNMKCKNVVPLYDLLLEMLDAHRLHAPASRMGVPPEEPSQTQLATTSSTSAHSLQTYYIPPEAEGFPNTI
Sequence of Estrogen receptor beta (Homo sapiens) (Q92731 whole entry, looked up, the tested form may be a part): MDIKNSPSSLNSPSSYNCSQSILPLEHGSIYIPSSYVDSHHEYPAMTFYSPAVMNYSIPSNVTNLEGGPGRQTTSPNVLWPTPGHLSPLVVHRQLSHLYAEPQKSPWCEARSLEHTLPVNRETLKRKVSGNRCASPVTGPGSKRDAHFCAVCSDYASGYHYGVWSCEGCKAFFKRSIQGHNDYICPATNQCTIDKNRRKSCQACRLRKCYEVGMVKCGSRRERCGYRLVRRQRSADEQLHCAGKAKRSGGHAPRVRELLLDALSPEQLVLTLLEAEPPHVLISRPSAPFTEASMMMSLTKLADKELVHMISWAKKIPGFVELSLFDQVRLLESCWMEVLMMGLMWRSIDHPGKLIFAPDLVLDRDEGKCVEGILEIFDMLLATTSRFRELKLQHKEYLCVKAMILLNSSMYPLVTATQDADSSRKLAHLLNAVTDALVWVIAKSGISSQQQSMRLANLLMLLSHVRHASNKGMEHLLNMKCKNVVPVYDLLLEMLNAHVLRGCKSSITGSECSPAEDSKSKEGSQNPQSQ
Sequence of Estrogen receptor (Homo sapiens) (P03372 whole entry, looked up): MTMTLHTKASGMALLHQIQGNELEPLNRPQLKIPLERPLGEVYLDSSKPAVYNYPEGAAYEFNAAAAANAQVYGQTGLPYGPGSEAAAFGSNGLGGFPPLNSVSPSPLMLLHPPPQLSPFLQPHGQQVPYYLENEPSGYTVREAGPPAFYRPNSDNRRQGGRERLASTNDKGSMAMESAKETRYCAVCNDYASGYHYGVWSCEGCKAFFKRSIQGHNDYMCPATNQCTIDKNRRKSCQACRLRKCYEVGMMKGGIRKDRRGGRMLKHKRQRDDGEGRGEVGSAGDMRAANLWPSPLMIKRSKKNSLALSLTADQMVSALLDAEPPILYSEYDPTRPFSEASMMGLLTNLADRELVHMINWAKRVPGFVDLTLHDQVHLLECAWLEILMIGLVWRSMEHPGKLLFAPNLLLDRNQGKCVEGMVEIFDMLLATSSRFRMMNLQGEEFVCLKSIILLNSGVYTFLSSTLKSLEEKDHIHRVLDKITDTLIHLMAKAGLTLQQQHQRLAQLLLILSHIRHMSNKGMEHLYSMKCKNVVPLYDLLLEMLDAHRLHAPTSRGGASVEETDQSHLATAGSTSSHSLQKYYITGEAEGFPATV
Sequence of rat Androgen Receptor (AR), Ar (gene 24208) (P15207 whole entry, looked up): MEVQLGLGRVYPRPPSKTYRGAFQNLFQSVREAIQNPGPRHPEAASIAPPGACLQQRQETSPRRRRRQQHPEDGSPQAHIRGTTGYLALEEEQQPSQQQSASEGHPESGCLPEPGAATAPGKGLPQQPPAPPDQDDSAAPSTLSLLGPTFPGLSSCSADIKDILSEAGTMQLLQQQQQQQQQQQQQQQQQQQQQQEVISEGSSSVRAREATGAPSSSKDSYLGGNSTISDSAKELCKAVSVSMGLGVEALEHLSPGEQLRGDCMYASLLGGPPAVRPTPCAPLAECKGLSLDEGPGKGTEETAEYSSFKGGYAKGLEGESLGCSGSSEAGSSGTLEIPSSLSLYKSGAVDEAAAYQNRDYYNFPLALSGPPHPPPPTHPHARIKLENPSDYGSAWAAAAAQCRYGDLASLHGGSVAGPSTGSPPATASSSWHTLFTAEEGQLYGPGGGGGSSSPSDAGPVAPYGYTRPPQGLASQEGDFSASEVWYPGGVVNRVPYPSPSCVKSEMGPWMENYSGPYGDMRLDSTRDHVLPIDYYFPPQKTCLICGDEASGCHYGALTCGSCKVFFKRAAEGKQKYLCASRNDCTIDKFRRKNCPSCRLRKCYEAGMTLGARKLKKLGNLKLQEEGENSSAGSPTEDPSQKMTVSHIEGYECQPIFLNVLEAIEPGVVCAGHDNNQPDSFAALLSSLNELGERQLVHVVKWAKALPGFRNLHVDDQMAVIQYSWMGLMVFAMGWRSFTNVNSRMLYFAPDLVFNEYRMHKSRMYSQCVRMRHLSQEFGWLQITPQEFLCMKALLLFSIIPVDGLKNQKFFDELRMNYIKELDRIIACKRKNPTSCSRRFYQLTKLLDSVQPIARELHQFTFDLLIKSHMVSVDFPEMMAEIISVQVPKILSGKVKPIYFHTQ
Sequence of Glucocorticoid receptor (Homo sapiens) (P04150 whole entry, looked up): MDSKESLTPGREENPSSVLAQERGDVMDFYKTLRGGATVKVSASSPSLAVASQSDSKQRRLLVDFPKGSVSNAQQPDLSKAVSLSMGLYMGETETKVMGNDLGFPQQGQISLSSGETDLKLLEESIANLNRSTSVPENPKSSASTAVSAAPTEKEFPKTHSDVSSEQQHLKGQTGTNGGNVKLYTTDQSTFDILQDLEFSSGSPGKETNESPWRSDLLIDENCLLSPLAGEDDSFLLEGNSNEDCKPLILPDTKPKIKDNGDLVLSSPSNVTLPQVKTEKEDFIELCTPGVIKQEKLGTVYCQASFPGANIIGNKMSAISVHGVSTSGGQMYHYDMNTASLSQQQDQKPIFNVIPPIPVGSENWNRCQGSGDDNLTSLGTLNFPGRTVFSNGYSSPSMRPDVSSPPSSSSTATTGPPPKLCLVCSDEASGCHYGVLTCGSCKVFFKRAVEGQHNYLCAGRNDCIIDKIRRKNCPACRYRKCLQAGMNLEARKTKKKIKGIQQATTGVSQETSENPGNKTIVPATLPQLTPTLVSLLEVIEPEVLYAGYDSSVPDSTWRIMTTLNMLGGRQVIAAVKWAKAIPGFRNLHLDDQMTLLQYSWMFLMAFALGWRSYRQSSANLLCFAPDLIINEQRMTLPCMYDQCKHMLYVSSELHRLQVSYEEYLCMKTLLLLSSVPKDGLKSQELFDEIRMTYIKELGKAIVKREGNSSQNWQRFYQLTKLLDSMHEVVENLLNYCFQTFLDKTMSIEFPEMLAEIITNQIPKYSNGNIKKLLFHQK
Sequence of guinea pig Sigma Receptor, Non-selective Binding, SIGMAR1 (gene 100135589) (Q60492 whole entry, looked up): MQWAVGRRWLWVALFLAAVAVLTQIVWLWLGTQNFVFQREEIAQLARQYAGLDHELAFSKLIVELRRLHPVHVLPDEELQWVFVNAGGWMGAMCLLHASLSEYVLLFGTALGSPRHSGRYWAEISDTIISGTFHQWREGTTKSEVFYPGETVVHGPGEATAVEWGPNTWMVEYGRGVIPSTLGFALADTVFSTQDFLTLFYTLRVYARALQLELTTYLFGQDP

The AC50 is the concentration giving half of the maximal activity seen. Turning to `O=C(c1ccccc1)C1CCCCC1`, the compound was classed as inactive in assay [1], in [2], in assay [3], in assay [4], in assay [5] and in assay [6]. For the same compound, the compound was classed as inactive in [7], in assay [8] and in assay [9]. Further, the values for the AC50 in assay [2] and in [5] were 6.52 µM (active) and 0.527 µM (active), respectively.
For the compound `CC(C)(c1ccc(O)cc1)c1ccc(O)cc1`, the AC50 in assay [10] is 11.2 µM (active) and 8.49 µM (active); in assay [1] it was 8.08 µM (active) and 10.9 µM (active); in [2], 16.1 µM (active) [middle of 4 runs]; in assay [11] it was 8.43 µM (active); in [3] it was 8.77 µM (active) and 25.4 µM (active) and 11.6 µM (active); in assay [13], 14.5 µM (active) [middle of 4 runs]. The result in [10], in assay [1], in assay [11], in assay [12], in [4] and in [5] was inactive.
Turning to `CSC(=O)c1cccc2nnsc12`, the result in assay [14], in [5], in [6] and in assay [7] was inactive.
As for `CCCN(CCC)C(=O)SCC`, the compound was called inactive in [10], in assay [15], in assay [2], in assay [5], in assay [16] and in assay [6]. Further, the call in assay [7] was inactive. In addition, the AC50 in assay [14] is 7.09 µM (active).
For the compound `CC(C)CCCCCCc1ccc(O)cc1`, the half-maximal activity concentration (AC50) is 7.09 µM (active) and 16.2 µM (active) and 15.9 µM (active) in assay [14]; 3.14 µM (active) and 7.57 nM (active) and 7.26 µM (active) in assay [4]; 1.2 µM (active) and 1.06 µM (active) and 1.25 µM (active) in assay [16]; 147 nM (active) and 116 nM (active) and 263 nM (active) in assay [6]; 273 nM (active) and 120 nM (active) and 248 nM (active) in assay [7]; 11.5 µM (active) and 11.3 µM (active) in assay [8]. For the same compound, the result in assay [4] was inactive.
As to `CCCCOCCOCCOCc1cc2c(cc1CCC)OCO2`, the call in assay [10], in assay [2], in assay [5], in assay [16] and in assay [9] was inactive. Besides, in [8], the concentration at half-maximal activity (AC50) was 33.1 µM (active).
In the case of `COC(=O)CSc1cc(N=c2sc(=O)n3n2CCCC3)c(F)cc1Cl`, the compound was classed as inactive in assay [2], in [5], in assay [16] and in assay [8].
As to `C[C@]12CC[C@@H]3c4ccc(O)cc4C[C@@H](CCCCCCCCCS(=O)CCCC(F)(F)C(F)(F)F)[C@H]3[C@@H]1CC[C@@H]2O` (stereo partly specified), the AC50 in [14] is 13.1 µM (active); in assay [17] it was 9.12 µM (active); in [4], 3.4 µM (active) and 2.01 µM (active); in assay [5], 0.548 µM (active). Besides, the call in assay [14], in assay [1], in assay [2], in [4], in assay [5] and in [8] was inactive. Also, in assay [9], the call was inactive.
Take `COCCO`: the concentration at half-maximal activity (AC50) in assay [1] was 3.84 µM (active). The outcome in assay [6] and in assay [7] was inactive.
Regarding `N[C@@H](Cc1cc(I)c(Oc2ccc(O)c(I)c2)c(I)c1)C(=O)O`, the compound was called inactive in assay [1], in assay [4], in assay [6] and in assay [7]. In addition, the half-maximal activity concentration (AC50) in [4] was 1.65 µM (active) and 20 µM (active) and 4.66 µM (active).
